# Results reported in PubChem BioAssay (Tox21).
# Inconclusive results are not listed. Unmarked numbers belong to inactive results. The source made the active and inactive calls. Calls follow the shape of the dose curve; as a rule, active = well fitted cell-killing curve with a large enough effect in the repeat runs; inconclusive = weak or mixed curves, or effect the other way; inactive = flat fitted curve, though single readings scatter.
# Test: qHTS assay to identify small molecule antagonists of the retinoid acid receptor (RAR) signaling pathway - cell viability counter screen (AID 1159551); also: nearly all actives have a fitted effect of over 35% in size
# Details: C3RL4 cells viability, ATP luminescence (CellTiter-Glo), 6 h; series mostly up to 92.4 µM; activity change, negative = cytotoxicity: at the top concentration
# Excerpt: U.S. Tox21 Program National Center for Advancing Translational Sciences [NCATS] NIH Chemical Genomics Center [NCGC] U.S. Environmental Protection Agency [EPA] National Institutes of Environmental Health Sciences [NIEHS] National Toxicology Program [NTP] U.S. Food and Drug Administration [FDA] Tox21 Assay Overview: All-trans Retinoic acid (atRA) is the potent natural metabolite of retinol and plays an important role in normal embryonic development and maintenance of cellular phenotype in adult animals. atRA is the activating ligand for the retinoic acid receptors (RARs) which form heterodimers with retinoid X receptors (RXRs) on the retinoic acid response element (RARE). Through activation of the RAR/RXRs nuclear receptors, atRA regulates the transcription of a large number of protein-coding genes and regulatory RNAs. Intracellular levels of atRA are controlled by the retinol signaling pathway (RSP) that regulates the biosynthesis and catabolism of atRA to maintain physiological levels. Chemicals that interfere with the RSP can cause abnormal intracellular levels of atRA and therefore are potential developmental toxicants. To assess compounds for the potential adverse effect on embryonic development through interfering with retinol signaling, a cell-based RARE luciferase reporter gene assay was used. C3RL4 cell line (OARSA/CFSAN/FDA, Laurel, MD) was used to screen Tox21 10K compound library for identifying inhibitors of the RSP. Also cytotoxicity was assessed by determining the viability of cells based on the quantitation of ATP.
# Tox21 Assay Protocol Summary: C3RL4 cells were seeded at 1,000/well in 4 uL of assay medium into white solid 1,536-well tissue culture plates (Greiner Bio-One North America Inc. Monroe, NC) using a Multidrop Combi (Thermo Scientific, Waltham, MA) dispenser. After incubation at 37 C and 5% CO2 for an overnight, 23 nL of compounds dissolved in DMSO, positive control or DMSO only were transferred by a Pintool station (Kalypsys, San Diego, CA). One ul of 1 uM (final concentration) of Retinol was added right after the compound addition by using a Flying Reagent Dispenser (FRD) (Aurora Discovery, San Diego, CA). After 6 hr incubation at 37 C and 5% CO2, 5 uL of CellTiter-Glo reagent (Promega Corporation, Madison, WI) was added to each assay plate using an FRD. Luminescence was quantified on a ViewLux plate reader (PerkinElmer, Waltham, MA) after 30 min incubation at room temperature.
# % is scaled to controls: 0 for no effect and ±100 for the full control effect; potency is read from the fitted curve at half-maximal effect.
Structure (SMILES),"activity change, negative = cytotoxicity",Potency
O=S(=O)(O)c1ccc(O)c2ncccc12,4.14%,
c1ccc(OCc2ccc(CCCN3CCOCC3)cc2)cc1,-1.61% [at 42.5 µM],
O=C(CC(=O)c1ccccc1)c1ccccc1,-0.803%,
COc1ccccc1OC(=O)Oc1ccccc1OC,-2.54% [at 42.5 µM],
CCN(CC)C(C)CN1c2ccccc2Sc2ccccc21 (stereo not given),-0.811% [at 42.5 µM],
COc1ccc(C(C)=O)cc1,-0.482%,
Oc1ccc(O)c2c(O)cccc12,-5.5%,
N#CCCNCCC#N,1.16%,
Cl/C(=C\n1cncn1)c1ccc(Cl)cc1Cl,0.0485% [at 42.5 µM],
COCCOCCOCCOCCOC,3.94%,
Cn1c(=O)c2c(ncn2CC(O)CO)n(C)c1=O (stereo not given),3.83% [at 42.5 µM],
N#CCc1cccc(C(F)(F)F)c1,0.214%,
Cc1ccccc1N=Nc1ccc(N=Nc2c(O)ccc3ccccc23)c(C)c1,-5.54% [at 42.5 µM],
CC[C@H](C)[C@H](N)C(=O)O,3.41% [at 42.5 µM],
CC(Cc1cccc(C(F)(F)F)c1)NCCOC(=O)c1ccccc1 (stereo not given),-10.4% [at 42.5 µM],
CC(C)(C)c1ccc(OCC2CO2)cc1 (stereo not given),-1.14%,
Cc1ccc2c(ccc3ccccc32)c1,-4.38%,
Cn1sccc1=O,-7.94%,
CC[C@@H]1C[C@H](N(Cc2cc(C(F)(F)F)cc(C(F)(F)F)c2)C(C)=O)c2cc(C(F)(F)F)ccc2N1C(=O)OC(C)C,1.23%,
O=C(O)Cc1sc(-c2ccccc2)nc1-c1ccc(Cl)cc1,0.722% [at 42.5 µM],

Structure (SMILES),"activity change, negative = cytotoxicity",Potency
CCCCCOC(=O)c1ccc(O)cc1,-1.04%,
CCN1CCC[C@H]1CNC(=O)c1c(OC)ccc(Br)c1OC,-0.101% [at 42.5 µM],
CN1CCC(OC(c2ccccc2)c2ccccc2)CC1,2.98% [at 42.5 µM],
NC(N)=NN=C(/C=C/c1ccc([N+](=O)[O-])o1)/C=C/c1ccc([N+](=O)[O-])o1,,13.3 µM (active)
CCCc1ccccc1,-0.747%,
CN1CCC[C@@H]1c1cccnc1,-0.956% [at 42.5 µM],
CCOc1cc(OCC)c(C(=O)CCC(=O)O)cc1OCC,0.239% [at 42.5 µM],
COc1ccc(OC)c(OC)c1,0.69%,
CC(C)CCCCCCOC(=O)c1ccc(C(=O)OCCCCCCC(C)C)c(C(=O)OCCCCCCC(C)C)c1,0.245%,
CCOC(=S)SSC(=S)OCC,2.91%,
CC(=O)Nc1ccc(/C=N/NC(N)=S)cc1,0.313% [at 42.5 µM],
O=C(/C=C/c1ccc(O)c(O)c1)O[C@@H]1C[C@](O)(C(=O)O)C[C@@H](O)[C@H]1O,0.105%,
CCOC(=O)C1=C(C)NC(C)=C(C(=O)OC)C1c1cccc([N+](=O)[O-])c1 (stereo not given),3.47% [at 42.5 µM],
O=C(Nc1ccccc1)OCC(CN1CCCCC1)OC(=O)Nc1ccccc1 (stereo not given),-3.55% [at 42.5 µM],
CC(=O)SCc1ccco1,-0.0307%,
Cc1ccc(C)o1,1.95%,
CC(=O)NCCCS(=O)(=O)O,1.89% [at 42.5 µM],
Nc1cnn([C@@H]2O[C@H](CO)[C@@H](O)[C@H]2O)c(=O)n1,-0.194%,
NC(N)=N/N=C/c1c(Cl)cccc1Cl,-0.135% [at 42.5 µM],
O=C(O)COC(=O)Cc1ccccc1Nc1c(Cl)cccc1Cl,0.303% [at 42.5 µM],
